Structures are written as SMILES. Results filed as inconclusive are left out. The source made the active and inactive calls. Unless noted, no cut-off is given here; in the data, nearly all actives have AC50 up to about 37 µM. Numbered stars: 1 amine (or outer) side, 2 acyl side, 3 side chain; on linkers, the order of the positions; unused ones are H or OH. Bridge positions count the residues as written; N and C are the ends. Square brackets hold non-standard residues; d marks the D form. Peptide text beside a SMILES is read from it. I, II: the chains in the order shown. Actinocin(9to1) = Cc1c2oc3c(C)ccc(C(=O)[*:1])c3nc-2c(C(=O)[*:2])c(N)c1=O; NMeV = CN[CH](C(=O)O)C(C)C; Sar = CNCC(=O)O

Assay [1] in a line: GFP-Q80 aggregate reduction, neuronal-like cells, cell-based, NGF-treated PC12, GFPQ80 (AID 1614).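 Note: lower means fewer inclusions and 0 means no inclusions at all.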 To be noted: PC12 NGF-treated GFP-polyQ80 inclusion reduction.
A short description of assay [2]: viability loss in pontine glioma line – cell-based, SU-DIPG-XIII, MIPE4.0, CellTiter-Glo, qHTS, dose response (AID 1347061).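 Note: cells exposed to compound for 48 hours before readout.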 To be noted: CellTiter-Glo ATP luminescence. In general terms: ATP-based viability assays read luminescence as a measure of living cells.
Assay [3] in a line: chitosan synthesis blockers in C. neoformans – flow cytometry, Cibacron Brilliant Red staining (AID 1347148; call rule not given here;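 note: compound exposure lasted three days at 37 degrees C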). Conditions: Cryptococcus neoformans chitosan, stronger effect = lower value; at 10 µM unless noted. For orientation: A flow cytometer gives signals particle by particle.

The molecule `CN1CCC[C@H]1c1cccnc1` gave an inclusion score in assay [1] of 2.
As for `COC(=O)Nc1nc2ccc(C(=O)c3ccc(F)cc3)cc2[nH]1`, in assay [2], the result was inactive.
Still for that read-out and setting: to `Cc1c2oc3c(C)ccc(C(=O)NC4C(=O)NC(C(C)C)C(=O)N5CCCC5C(=O)N(C)CC(=O)N(C)C(C(C)C)C(=O)OC4C)c3nc-2c(C(=O)NC2C(=O)NC(C(C)C)C(=O)N3CCCC3C(=O)N(C)CC(=O)N(C)C(C(C)C)C(=O)OC2C)c(N)c1=O` (stereo unspecified) (I: TVP[Sar][NMeV] / II: TVP[Sar][NMeV]; ester I:1-I:C, II:1-II:C; linker I:N-II:N via Actinocin(9to1); configuration not given here) belongs “inactive”.
In the case of `O=c1[nH]c2ccccc2c2ccccc12`, in assay [3], the fold fluorescence was 3.09 [at 256.1 µM] (inactive).
As to `CO[C@H]1O[C@@H]2O[C@@]3(C)CC[C@H]4[C@H](C)CC[C@@H]([C@H]1C)[C@@]24OO3`, the outcome in assay [2] was inactive.
In the case of `CN(C)CC/C=C1/c2ccccc2COc2ccccc21`, in assay [1], the inclusion score is 2.
